Data taken from PubChem BioAssay.
Calls of active or inactive are those of the source. Unless noted, no rule for the calls is given here.

Legend:
[1] = compound effects on lung adenocarcinoma cell viability – A549, calcein-AM fluorescence, 48 h, basal, profiling panel (AID 1162); details: higher = more signal; also: test concentration not given here
[2] = compound effects on differentiated 3T3-L1 adipocyte viability – cell-based, 3T3-L1 adipocytes, calcein-AM fluorescence, 48 h, basal, profiling panel (AID 1163); details: 3T3-L1 adipocytes viability, higher = more signal; also: test concentration not given here
[3] = compound effects on hepatocellular carcinoma cell viability – HepG2, calcein-AM fluorescence, 48 h, basal, profiling panel (AID 1164); details: higher = more signal; also: test concentration not given here
[4] = compound effects on multiple myeloma cell viability – MM1S, calcein-AM fluorescence, 48 h, basal, profiling panel (AID 1165); details: higher = more signal;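 also: viability of MM1S multiple myeloma cells under basal unstimulated conditions; test concentration not given here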
[5] = calcein-AM signal in unstimulated myeloma cells – cell-based, calcein-AM fluorescence, 48 h, PK04 Diversity Set, profiling panel (AID 1166); details: RPMI8226 myeloma viability, higher = more signal;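 also: cells grown under basal conditions without added stimulus; test concentration not given here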
[6] = JC-1 mitochondrial signal, unstimulated HepG2 cells – cell-based, JC-1 fluorescence, 24 h, 100 nL compound, profiling panel (AID 1167); details: HepG2 mitochondrial potential, higher = more signal; also: test concentration not given here
[7] = JC-1 mitochondrial signal, unstimulated adipocytes – cell-based, JC-1 fluorescence, 3T3-L1 adipocytes, 24 h, 100 nL compound, profiling panel (AID 1168); details: JC-1 mitochondrial fluorescence, higher = more signal, called active from +8 up or from −8 down; also: test concentration not given here
[8] = JC-1 mitochondrial signal, unstimulated myeloma cells – cell-based, JC-1 fluorescence, RPMI8226, 24 h, 100 nL compound, profiling panel (AID 1169); details: JC-1 mitochondrial potential fluorescence, higher = more signal; also: test concentration not given here
[9] = JC-1 mitochondrial signal, unstimulated MM1S myeloma – cell-based, JC-1 fluorescence, 24 h, 100 nL compound, profiling panel (AID 1170); details: MM1S mitochondrial potential, higher = more signal; also: test concentration not given here
[10] = resazurin metabolic signal in A549 cells – cell-based, resazurin fluorescence, 24 h, PK04 Diversity Set, profiling panel (AID 1171); details: A549 viability, higher = more signal, called active from +8 up or from −8 down; also: test concentration not given here
[11] = resazurin metabolic signal in HepG2 cells – cell-based, resazurin fluorescence, 24 h, PK04 Diversity Set, profiling panel (AID 1172); details: HepG2 viability, higher = more signal; also: test concentration not given here
[12] = budding yeast growth changes without added modifier – OD600, strain BY4716, 24 h, basal condition, primary screen (AID 1173); details: S. cerevisiae BY4716 growth, OD600, 24 h; higher = more signal, called active from +8 up or from −8 down
[13] = viability profiling in MM1S myeloma cells – cell-based, resazurin fluorescence, basal, 24 h, PK04 Diversity Set, profiling panel (AID 1174); details: higher = more signal, called active from +8 up or from −8 down; also: test concentration not given here
[14] = target: Dihydroorotate dehydrogenase (quinone), mitochondrial (Plasmodium falciparum (isolate 3D7)) (UniProt Q08210); assay: inhibition of P. falciparum DHODH – biochemical, C-terminal His tag, absorbance 600 nm, primary screen (AID 1175); details: PfDHODH enzyme, DCIP absorbance 600 nm; higher = more signal, called active from +8 up or from −8 down;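 also: recombinant parasite enzyme with a five histidine tag at its C terminus; test concentration not given here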
[15] = inhibition of PAO1 biofilm formation – strain PAO1, LB-PBS medium, absorbance 600 nm, primary screen (AID 1176); also: test concentration not given here; details: P. aeruginosa PAO1 growth/biofilm, A600, 12 h; higher = more signal
[16] = growth modulation of vineyard yeast isolate – strain RM11-1a, OD600, basal, 24 h, primary screen (AID 1177);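 also: cultures grown under basal conditions with no added stressor; test concentration not given here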; details: S. cerevisiae RM11-1a growth, OD600, 24 h; higher = more signal, called active from +8 up or from −8 down
[17] = growth of efflux-deficient E. coli DRC39 – strain DRC39, OD650, 24 h, E. coli filamentation inducers, primary screen (AID 1178);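 also: growth measured as culture turbidity by optical density at 650 nm; test concentration not given here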; details: E. coli DRC39 acrAB, higher = more signal, called active from +8 up or from −8 down
[18] = growth of efflux-deficient E. coli DRC39 – strain DRC39, OD650, 48 h, E. coli filamentation inducers, primary screen (AID 1179);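 also: screen aims at cell division blockers that make cells filament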; details: E. coli DRC39 delta-acrAB growth, higher = more signal, called active from +8 up or from −8 down
[19] = viability profiling in RPMI8226 myeloma cells – cell-based, resazurin fluorescence, basal, 24 h, PK04 Diversity Set, profiling panel (AID 1180); details: higher = more signal;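 also: RPMI8826 multiple myeloma cell line at 5000 cells per well; test concentration not given here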
[20] = target: E3 ubiquitin-protein ligase XIAP (Homo sapiens) (UniProt P98170); assay: small molecules binding XIAP protein – biophysical, small-molecule microarray, fluorescence 635 nm, primary screen (AID 1181); details: higher = more signal;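 also: score merges 667 nm emission and signal to noise over triplicate slides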
Chain of E3 ubiquitin-protein ligase XIAP (Homo sapiens) (P98170 whole entry, looked up): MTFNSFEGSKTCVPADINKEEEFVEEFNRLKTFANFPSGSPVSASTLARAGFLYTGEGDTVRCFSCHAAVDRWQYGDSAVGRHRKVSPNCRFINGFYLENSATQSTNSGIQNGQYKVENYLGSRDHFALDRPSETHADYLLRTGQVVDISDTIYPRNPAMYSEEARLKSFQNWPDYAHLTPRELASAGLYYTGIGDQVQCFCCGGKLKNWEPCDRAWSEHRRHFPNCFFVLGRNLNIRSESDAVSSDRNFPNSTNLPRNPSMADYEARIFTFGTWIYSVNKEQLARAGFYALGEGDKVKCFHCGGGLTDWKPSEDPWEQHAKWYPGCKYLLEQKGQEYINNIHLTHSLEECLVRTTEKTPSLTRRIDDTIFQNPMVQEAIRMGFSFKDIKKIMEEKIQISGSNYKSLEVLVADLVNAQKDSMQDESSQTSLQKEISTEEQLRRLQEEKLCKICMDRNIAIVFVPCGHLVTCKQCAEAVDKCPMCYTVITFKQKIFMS

Chain of Dihydroorotate dehydrogenase (quinone), mitochondrial (Plasmodium falciparum (isolate 3D7)) (Q08210 whole entry, looked up): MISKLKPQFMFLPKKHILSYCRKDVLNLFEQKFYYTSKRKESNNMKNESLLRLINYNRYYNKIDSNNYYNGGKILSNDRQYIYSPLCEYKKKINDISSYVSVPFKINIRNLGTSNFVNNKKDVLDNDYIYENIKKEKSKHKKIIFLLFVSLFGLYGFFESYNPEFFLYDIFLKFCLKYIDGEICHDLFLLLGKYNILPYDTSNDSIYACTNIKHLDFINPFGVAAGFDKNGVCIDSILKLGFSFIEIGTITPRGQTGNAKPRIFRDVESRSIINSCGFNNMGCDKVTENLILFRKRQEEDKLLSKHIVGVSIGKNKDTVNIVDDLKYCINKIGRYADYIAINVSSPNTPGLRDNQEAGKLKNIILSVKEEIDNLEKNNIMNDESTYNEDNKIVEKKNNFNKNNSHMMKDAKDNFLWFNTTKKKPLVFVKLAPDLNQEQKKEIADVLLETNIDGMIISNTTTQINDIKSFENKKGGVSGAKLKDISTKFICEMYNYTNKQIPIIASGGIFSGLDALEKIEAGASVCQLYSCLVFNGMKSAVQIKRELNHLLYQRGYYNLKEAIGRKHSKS

| SMILES | z-score [1] | z-score [2] | z-score [3] | z-score [4] | z-score [5] | z-score [6] | z-score [7] | z-score [8] | z-score [9] | z-score [10] | z-score [11] | z-score [12] | z-score [13] | composite z-score [14] | z-score [15] | z-score [16] | z-score [17] | z-score [18] | z-score [19] | composite z-score [20] |
| --- | --- | --- | --- | --- | --- | --- | --- | --- | --- | --- | --- | --- | --- | --- | --- | --- | --- | --- | --- | --- |
| CCN(CC)c1ccc(N2CC=CC34O[C@@H]5/C=C\CCCOC(=O)C5[C@H]3C(=O)N(CCCCCO)[C@@H]4C2=O)cc1 (stereo not given in full) | 0.147 | 0.184 | 0.481 | -0.459 | -0.711 | -0.589 | -0.267 (inactive) | 0.0223 | 0.515 | 0.0257 (inactive) | -0.162 | -0.606 (inactive) | 0.361 (inactive) | -0.706 (inactive) | -0.553 (inactive) | -0.27 (inactive) | -0.388 (inactive) | -0.241 (inactive) | 0.681 | -0.0264 |
| CCCCCCC#C[Si](O[C@H](c1ccccc1)c1cn(Cc2cccc(Cl)c2)nn1)(C(C)C)C(C)C | 1.11 | -0.896 | 0.761 | 0.481 | -0.695 | 3.44 | 0.169 (inactive) | -0.149 | -1.06 | 2.58 (inactive) | 0.809 | -0.419 (inactive) | 1.31 (inactive) | -0.0872 (inactive) | 0.101 (inactive) | 0.738 (inactive) | 0.804 (inactive) | 1.19 (inactive) | 2.01 | -0.0447 |
| C[N+](C)(C)CCCC[C@@H]1NC(=O)[C@@H]2C[C@H](C(=O)O)[C@H](c3cccc(OCCO)c3)N2C1=O | 1.58 | 0.185 | 0.403 | 0.305 | 0.367 | 2.43 | 0.204 (inactive) | 0.423 | 0.17 | 1.13 (inactive) | 0.72 | -0.219 (inactive) | 0.838 (inactive) | 0.284 (inactive) | -0.351 (inactive) | -0.126 (inactive) | 1.13 (inactive) | 1.36 (inactive) | 0.826 | -0.131 |
| O=C1N(Cc2ccccc2)c2ccccc2[C@H]2OC(c3ccc(OCCCO)cc3)=N[C@@]12CCS(=O)(=O)c1ccccc1 | -0.737 | 0.899 | -0.117 | -0.641 | -1.43 | 0.291 | 0.605 (inactive) | -0.497 | -0.0454 | -0.725 (inactive) | -0.362 | 1.21 (inactive) | -0.56 (inactive) | 0.876 (inactive) | 1.47 (inactive) | 2.68 (inactive) | 0.244 (inactive) | -0.939 (inactive) | -0.509 | 0.12 |
| C=CCN1C(=O)[C@@]2(O[C@@H](CCO)[C@H]([Si](C)(C)c3ccc(OC)cc3)[C@H]2C)c2cc(NC(=O)[C@H](C)O)ccc21 | 0.174 | 0.178 | -2.92 | -2.69 | -4.41 | 1.89 | 0.18 (inactive) | -0.872 | -1.09 | -2.25 (inactive) | -1.15 | -2.34 (inactive) | -2.15 (inactive) | -0.108 (inactive) | 1.73 (inactive) | 2.32 (inactive) | 0.895 (inactive) | 0.403 (inactive) | -2.3 | 0.555 |
| CCCN1C(=O)[C@@H]2Cc3c([nH]c4ccccc34)[C@@H](c3cccc(O)c3)N2C1=O | -0.362 | 0.407 | -1.81 | 0.342 | -0.178 | -1.45 | 0.137 (inactive) | -0.137 | -0.211 | 0.264 (inactive) | 0.944 | 0.852 (inactive) | 0.327 (inactive) | -0.931 (inactive) | 0.764 (inactive) | 0.0696 (inactive) | 0.19 (inactive) | 0.0246 (inactive) | 0.0074 | -0.313 |
| CC(C)(C)OC(=O)CC[C@@]1(C(=O)N2CCCCC2)N=C(c2ccc(OCCCO)cc2)O[C@@H]1c1ccccc1CN=[N+]=[N-] | 0.708 | -0.125 | 1.25 | -3.47 | -0.624 | 2.12 | -0.405 (inactive) | -0.863 | -0.995 | 0.642 (inactive) | 0.613 | 0.0243 (inactive) | 0.053 (inactive) | 0.113 (inactive) | -0.223 (inactive) | 0.978 (inactive) | -0.366 (inactive) | 0.831 (inactive) | 0.0127 | 0.183 |
| C=C[C@@H](O)[C@H]1CC(c2ccccc2)=NO1 | 0.721 | -3.92 | -0.34 | 0.626 | 0.353 | 0.0313 | -0.809 (inactive) | 0.434 | -0.819 | 0.558 (inactive) | 0.0502 | -2.38 (inactive) | 0.325 (inactive) | -0.344 (inactive) | -0.496 (inactive) | -0.2 (inactive) | -0.105 (inactive) | 0.194 (inactive) | 1.08 | -0.0473 |
| CC1C=C(CCCO)C=C(C(=O)OCCS(C)(=O)=O)C(C(=O)OCCS(C)(=O)=O)=CN1Cc1cccc(OC(F)(F)F)c1 (stereo not given) | 0.114 | 0.606 | 1.23 | -0.289 | -0.226 | 1.27 | -0.63 (inactive) | 0.186 | -0.0273 | -0.0746 (inactive) | -0.096 | -3.46 (inactive) | -0.0212 (inactive) | -2.15 (inactive) | 0.944 (inactive) | 0.309 (inactive) | 0.736 (inactive) | 0.503 (inactive) | 0.0364 | -0.0659 |
